In the library only some 11% were active in any assay of this set; here they are far more common.
HPGD inh: blocks human HPGD enzyme activity. purified HPGD, NADH fluorescence kinetic, PGE2 substrate. 150,000 tested, 4.3% active. Potency, µM, for the others: top-dose activity change, negative = inhibition, hits mostly inhibitors. P15428; also: potency is read from the fitted curve at half-maximal effect
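20 nM HPGD preincubated 15 min at room temperature with compound in 50 mM Tris-HCl pH 8, 0.01% Tween 20. Started with 1 mM NAD+ and 30 uM prostaglandin E2; NADH fluorescence (360/450 nm) read 5 times over 30-s intervals, last minus first.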
KDM4E inh: inhibitors of human JMJD2E histone demethylase; B2RXH2; JMJD2E catalytic domain, FDH-coupled NADH fluorescence (FDH is formaldehyde dehydrogenase); Potency, µM (series often up to 57.1 µM), for inactives: at the top dose activity change, negative = inhibition, hits mostly inhibitors; 230,000 tested, 1.6% active; AID 2147;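 also: potency is read from the fitted curve at half-maximal effect; 0% = wells with enzyme and -100% = buffer wells without enzyme; nearly all actives have a fitted effect of over 50% in size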
ALDH1A1 inh: inhibitors of human aldehyde dehydrogenase 1A1; P00352; Purified ALDH1A1, NADH fluorescence, propionaldehyde substrate; Potency, µM (titrated, usually from 75.3 µM), for the others: top-dose activity, negative = inhibition, hits mostly inhibitors; 220,000 tested, 7.3% active;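 also: potency is read from the fitted curve at half-maximal effect; plate controls were no enzyme wells and a reference inhibitor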
Target sequence (P00352 whole entry, looked up): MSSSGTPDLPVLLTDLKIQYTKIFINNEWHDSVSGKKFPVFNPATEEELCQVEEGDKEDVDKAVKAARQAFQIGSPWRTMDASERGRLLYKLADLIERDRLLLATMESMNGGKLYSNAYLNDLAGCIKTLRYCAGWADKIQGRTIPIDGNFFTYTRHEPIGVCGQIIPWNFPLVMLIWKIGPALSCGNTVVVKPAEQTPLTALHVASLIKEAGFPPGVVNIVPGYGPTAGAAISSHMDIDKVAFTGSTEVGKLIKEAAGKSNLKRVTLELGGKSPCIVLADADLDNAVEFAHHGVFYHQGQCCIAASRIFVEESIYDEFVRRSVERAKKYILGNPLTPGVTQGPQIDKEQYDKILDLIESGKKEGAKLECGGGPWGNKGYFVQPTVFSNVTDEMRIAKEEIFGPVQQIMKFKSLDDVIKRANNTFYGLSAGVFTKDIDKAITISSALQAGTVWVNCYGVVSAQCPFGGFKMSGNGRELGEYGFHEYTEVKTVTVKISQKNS
PNC inhibitor: blocks assembly of the perinucleolar compartment | PC3M PTB-GFP, PNC prevalence imaging, 16 h; stronger effect = lower value | activity change (PNC), negative = inhibition, % at 10 µM | 140,000 tested, 3.1% active | AID 2417;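 active = readout at or below -70, meaning at least 70% loss of cells showing the perinucleolar compartment, a nuclear body marking cancer cells; inconclusive = readout between -30 and a set limit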;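 also: plate controls were DMSO wells for no effect and camptothecin positive control wells for full effect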
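PC3M cells stably expressing PTB-GFP, 750–1000 cells/well, treated 16 h at 37 °C with compound (23 nl of library stock), in duplicate. After paraformaldehyde fixation and Hoechst stain, imaged at 20x; PNC prevalence scored by image analysis.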
* marks the source's active call; other numbers are inactive results; ? = inconclusive; nt = not tested or not shown; [ ] = remark or other dose. Unless noted, calls follow the shape of the dose curve; as a rule, active = well fitted inhibition curve with a large enough effect (not every such curve was filed as active); inconclusive = small, poorly fitted or top-dose-only effect, or another doubt; inactive = no such curve, though single readings can be large or run the other way. Unless noted, % is scaled to controls: 0 for no effect and ±100 for the full control effect.

SMILES | HPGD inh | KDM4E inh | ALDH1A1 inh | PNC inhibitor
CCCOC(=O)c1ccc(NC(=O)c2ccccc2[N+](=O)[O-])cc1 | nt | 4% | ? | nt
COC(=O)C1=C(C)NC(=S)NC1c1ccc(OC(=O)c2ccco2)cc1 (configuration not stated) | nt | 0% | ? | nt
Cc1cccc(CN2CCN(C(=O)c3ccccc3F)CC2)c1 | 5% | ? | ? | ?
Cc1cc(C(=O)COC(=O)C(C)NC(N)=O)c(C)n1Cc1ccco1 (configuration not stated) | nt | 8% | 4% | nt
O=C(O)c1cc(NCc2ccc3c(c2)OCO3)ccc1N1CCOCC1 | -21% | ? | ? | 10
O=C(C1CCCN(S(=O)(=O)c2cccc3nonc23)C1)N1CCN(c2ccccc2Cl)CC1 (configuration not stated) | 14µM* | ? | ? | -21
Cc1ccc([N+](=O)[O-])cc1N/C=C1\CCCCC1=O | nt | -19% | ? | nt
Cc1cnc(C(=O)OCC(=O)NC23CC4CC(CC(C4)C2)C3)cn1 | 0% | -3% | 25µM* | 15
O[C@]1(c2ccccc2)c2ccccc2NC2=NCCN21 | 2% | nt | 15%[13.5 µM] | nt
CCc1ccc(N2C(=O)CN(Cc3cc(OC)c(OC)c(OC)c3)C2=S)cc1 | -8% | -12% | -4% | -81*
N#C/C(=C\c1cn(CCOc2ccccc2)c2ccccc12)C(=O)NCc1cccs1 | -13% | -13% | ? | ?
COc1ccc(-n2c(O)c(/C=N/NS(=O)(=O)c3ccc(C)cc3)c3ccccc3c2=O)cc1OC | -16% | ? | ? | -24
COc1ccc(/C=C2/C(=O)N(c3nc4ccccc4s3)N=C2CSc2ccc(Cl)cc2)cc1 | 14µM* | ? | ? | -4
CCc1cc2c(SCc3nc4sc(C(C)=O)c(C)c4c(=O)[nH]3)ncnc2s1 | nt | -11% | ? | nt
O=C(NCc1ccccc1Cl)c1ccc2c(=O)n(CCCN3CCCC3=O)c(=S)[nH]c2c1 | -12% | 3% | 0.63µM* | 29
COc1ccc(C(=O)c2sc3nc(C)cc(-c4cccs4)c3c2N)cc1 | -21% | -6% | -12% | ?
O=C(O)c1cc2nc3c(c(C(F)(F)F)n2n1)CCc1ccccc1-3 | -10% | -10% | 0% | -87*
c1cnc(N2CCN(Cc3ccc4c(c3)OCO4)CC2)nc1 | -22% | 0% | 2% | 4
O=C(Nc1ccc(N2CCCC2)c(Cl)c1)c1ccc([N+](=O)[O-])o1 | nt | -8% | 3.5µM* | nt
COc1ccc(/C=N/O)cc1COc1ccc(NC(C)=O)cc1 | 25µM* | 2% | 2% | 18
O=C(Nc1ccc(S(=O)(=O)Nc2ncccn2)cc1)c1ccc2ncsc2c1 | nt | 3.2µM* | 7.1µM* | nt
CCN1CCCC1CN=Cc1c(O)n(-c2ccccc2)c(=O)c2ccccc12 (configuration not stated) | -28% | ? | ? | -92*
Cc1cc2c(sc3c(C)ccc(C)c32)c(C)n1 | nt | ? | -1% | nt
CCOc1cc(N2CCOCC2)c(OCC)cc1NC(=O)CN1CCCC1 | 1% | 25µM* | ? | ?
O=c1c(-c2ccc(F)c(F)c2)nc2cncnc2n1C1CC1 | nt | nt | 11% | nt
SMILES | HPGD inh | KDM4E inh | ALDH1A1 inh | PNC inhibitor
COC(=O)c1ccc(N2C(=O)CC(N(C)Cc3ccccc3)C2=O)cc1 (configuration not stated) | -13% | 3% | 8.9µM* | 7
CSc1ncccc1C(=O)Nc1nnc(C2CC2)s1 | nt | -6% | -2% | nt
CN(C)C(=O)NC(Nc1ccc(Cl)cc1Cl)C(Cl)(Cl)Cl (configuration not stated) | -3% | 1% | -3% | ?
O=C(/C=C/c1ccc(S(=O)(=O)N2CCOCC2)cc1)NCc1ccccc1Cl | -11% | 2% | 8.9µM* | 42
CN1C(=O)/C(=C/c2ccccc2OCc2cccc(F)c2)NC1=S | 4.5µM* | 1% | -12% | 28
Oc1cccc(/C=N/Nc2ncnc3c2ncn3Cc2ccccc2)c1 | 22µM* | -3% | 4% | -25
NC(=O)Cc1ccc(C(=O)c2ccc(F)cc2)s1 | nt | 0% | 3% | nt
O=S(=O)(O)O | -4% | nt | ? | nt
Cc1nn(C)c(Sc2ccccn2)c1[N+](=O)[O-] | nt | 2% | nt | nt
O=C(Nc1cccnc1)c1ccc(COc2ccccc2Cl)o1 | 14µM* | 2% | -3% | -2
C[N+](C)(C)C(C1=CCCC1=O)c1ccccc1 (configuration not stated) | -1% | nt | -15%[13.5 µM] | nt
O/N=C1/CCCSc2ccccc21 | 11µM* | -2% | 14% | -24
Cc1cccc(CN2CCN(C(=O)CCl)CC2)c1 | nt | -1% | 0.32µM* | 33
COC(=O)CCC(=O)Nc1cccc([N+](=O)[O-])c1 | nt | 9% | 5% | nt
CN(C)c1ccc(N/C=C/C(=O)C(C)(C)C)cc1 | -16% | 7.1µM* | ? | -1
O=C(Nc1ccccc1N1CCN(C(=O)c2ccc(Cl)cc2)CC1)c1ccc2c(c1)OCO2 | ? | ? | ? | -102*
Cc1cc(NC(=O)NC(C)(C(F)(F)F)C(F)(F)F)no1 | nt | 11% | nt | nt
Cc1nc2ccccc2nc1-c1ccc(N=[N+]([O-])c2ccc(-c3nc4ccccc4nc3C)cc2)cc1 | -1% | nt | 2%[13.5 µM] | nt
CCc1nnc(NC(=O)CSc2nnc(-c3cccnc3)n2CC)s1 | -9% | 5% | -9% | -104*
C=CCn1c(O)c(N=NC(=O)OC(C)(C)C)c2ccccc21 | ? | 0% | ? | -100*
CCOC(=O)c1[nH]nc(-c2cc(CC)c(O)cc2O)c1-c1cscn1 | -8% | 2% | 8.9µM* | -17
COC(=O)[C@@]1(Cc2ccc(OC)cc2)[C@H]2c3cc(C(=O)N4CCCC4)n(CCN4CNCC4=O)c3C[C@H]2CN1C(=O)c1ccccc1 | -6% | -27% | -4% | nt
O=C(OCC(=O)N1CCN(c2ccccc2)CC1)c1ccccn1 | -2% | 7% | 0% | -6
COc1cc(C=O)ccc1OCCOCCOc1c(C)cc(Cl)cc1Cl | ? | -22% | ? | 29
CCC(=O)N(CCC(c1ccccc1)c1ccco1)Cc1cccs1 (configuration not stated) | -20% | -3% | 8.9µM* | 76
SMILES | HPGD inh | KDM4E inh | ALDH1A1 inh | PNC inhibitor
O=C(NC1CC1)C1=C[C@@H](c2c[nH]c3ccccc23)C[C@@H](OCCCCO)O1 | nt | -7% | nt | nt
O=S(=O)(c1ccc(Cl)cc1)c1nc(-c2ccco2)oc1N1CCOCC1 | nt | -22% | nt | nt
Cc1ccc(-c2c(C(=O)N(C)Cc3ccccc3)oc(=O)c3ccccc23)cc1 | -13% | 4% | 1.8µM* | 28
COc1ccc2c(c1)[C@]1(C)CCC(=O)C[C@H]1CC2 | -12% | -27% | 2.8µM* | nt
CSc1ccccc1C(=O)NCCSC(C)(C)C | 25µM* | 9% | 1% | 51
Fc1ccc(NC(=S)Nc2cccnc2)cc1 | nt | ? | -4% | nt
CC1=CC(C)(C)NC(=S)N1c1ccccc1C | nt | -11% | -6% | nt
COc1ccc(NCc2c(O)ccc3ccccc23)cc1 | -8% | nt | 1.6µM* | nt

Bioassay records: PubChem, National Center for Advancing Translational Sciences (NCATS)
